Source: PubChem BioAssay
Compounds with a hit are over-represented: about 1% of the library has one in this group of screens.
BioA inh = blocks M. tuberculosis BioA enzyme activity; inhibition, % at 9.99 µM; purified M. tuberculosis BioA enzyme, plate reader; hit rate 0.096% among 360,000; AID 602481; in the data active = inhibition above about 40%
MazEF act = activators of E. coli MazEF toxin-antitoxin RNase. P0AE70. FAM/BHQ RNA-DNA oligo cleavage fluorescence, 5 h. activation, % at 20 µM. hit rate 0.32% among 350,000; in the data active = activation above about 50%
FadD28 binding = M. tuberculosis FadD28 bisubstrate binding inhibition; AID 588549; FadD28 bisubstrate probe binding, fluorescence polarization; inhibition, % at 12.5 µM; hit rate 0.22% among 360,000; in the data active = inhibition above about 8.5%, passing the limit was not always enough
VHR inh abs = inhibitors of human VHR1 phosphatase (DUSP3) | P51452 | recombinant VHR phosphatase, pNPP absorbance | inhibition, % at 13.3 µM | hit rate 0.52% among 290,000 | AID 1654; in the data active = inhibition above about 50%
Y pestis TopoI = blocks Yersinia pestis topoisomerase I activity; Y. pestis Topo-I cleavage product accumulation, plate reader; activity, % at 10 µM; hit rate 0.064% among 360,000; AID 504884; in the data active = activity above about 50%, passing the limit was not always enough
TcdB inh = inhibitors of Clostridioides difficile toxin B glycohydrolase; TcdB glycohydrolase enzymatic assay, plate reader; AID 652162; P18177; hit rate 0.24% among 350,000; inhibition, % at 9.99 µM; in the data active = inhibition above about 10%
Of the large screens only hits and unclear results are named; the others gave an inactive call.

O=C(C1=C[C@H](C2CC2)C[C@H](OCCCCO)O1)N1CCCC1	none (no result: BioA inh, MazEF act, FadD28 binding, VHR inh abs, Y pestis TopoI)
CNC(=O)C[C@H]1CC[C@@H]2[C@@H](COc3ccc(NC(=O)c4cscn4)cc3C(=O)N2C)O1	none (no result: MazEF act, FadD28 binding, VHR inh abs, Y pestis TopoI, TcdB inh)
CCNC(=O)C[C@H]1CC[C@H]2[C@H](COc3ccc(NC(C)=O)cc3C(=O)N2C)O1	TcdB inh 11.3 (no result: MazEF act, FadD28 binding, VHR inh abs, Y pestis TopoI)
O=c1oc2ccccc2n1Cc1cccc(F)c1	VHR inh abs 53 (no result: FadD28 binding)
NCCNC(=O)c1c(NC(=O)c2ccccc2)sc2c1CCCC2	VHR inh abs 53.9
Cc1ccccc1C1CC(=O)Oc2cc(O)ccc21 (stereo not given)	FadD28 binding 13 (no result: VHR inh abs, TcdB inh)
C[C@@H]1CN([C@@H](C)CO)C(=O)c2cc(NC(=O)c3ccccc3)ccc2O[C@@H](C)CCCCO[C@H]1CN(C)Cc1ccc(C(F)(F)F)cc1	none (no result: MazEF act, FadD28 binding, VHR inh abs, Y pestis TopoI)
Cc1noc(NS(=O)(=O)c2ccc(NC(=O)/C=C/c3ccc(C(C)C)cc3)cc2)c1C	FadD28 binding 25.9
CCN1CCN(c2oc(-c3ccccc3C)nc2S(=O)(=O)c2ccccc2)CC1	TcdB inh 10 (no result: BioA inh, VHR inh abs)
COc1ccc(C(CC(=O)Nc2ncccc2C)N2Cc3ccccc3C2=O)cc1OC (stereo not given)	none (no result: FadD28 binding)
CC(=O)Nc1ccc(NC(=O)c2cccc3ccccc23)cc1	VHR inh abs 60
COc1cccc(NC(=O)Cn2nnc(-c3ccccc3N)n2)c1	FadD28 binding 15 (no result: TcdB inh)
CCOC(=O)c1nnn(-c2nonc2N)c1-c1ccc(F)cc1	TcdB inh 12
Cn1c(=O)c2c(O)cc(=O)n(-c3ccccc3)c2n(C)c1=O	VHR inh abs 51 (no result: TcdB inh)
O=C(C[C@@H]1C=C[C@H](NC(=O)Nc2ccccc2)[C@@H](CO)O1)NCc1cccc(F)c1	none (no result: MazEF act, FadD28 binding, VHR inh abs, Y pestis TopoI)
CCCOc1ccc(-c2csc3nc[nH]c(=O)c23)cc1	none
Cn1nnc2cc(NC(=O)N3CCN(c4ccccn4)CC3)ccc21	none
O=C(CNc1cccc2ccccc12)N/N=C/c1ccc(C(=O)O)cc1	FadD28 binding 38
C[C@@H]1CCCCO[C@@H](CN(C)S(=O)(=O)c2cn(C)cn2)[C@@H](C)CN([C@@H](C)CO)C(=O)c2cc(NS(=O)(=O)c3ccccc3)ccc2O1	none (no result: MazEF act, FadD28 binding, VHR inh abs, Y pestis TopoI)
O=c1c2ccccc2nc(/C=C/c2ccc(O)cc2)n1-c1ccccc1O	TcdB inh 12
CN1C(=O)c2cc(NS(C)(=O)=O)ccc2OC[C@@H]2O[C@@H](CC(=O)NC3CCCCC3)CC[C@H]21	none (no result: MazEF act, FadD28 binding, VHR inh abs, Y pestis TopoI)
O=c1c2ccc(Cl)cc2[nH]c(=S)n1-c1cccnc1	TcdB inh 10 (no result: BioA inh)
CN1C(=O)C(CC(=O)Nc2ccc(F)cc2)N(Cc2cccs2)C1=S (stereo not given)	none
COc1ccc(-c2csc3nc(C(C)(C)C)oc(=O)c23)cc1OC	none (no result: BioA inh)
COc1cccc(C=NNC(=O)c2ccncc2)c1O	none (no result: VHR inh abs)
CO[C@H]1CN(C)C(=O)c2cc(C#N)ccc2OCC[C@@H]2CC[C@@H](OC)[C@@H](CN(C)C(=O)[C@@H]1C)O2	none (no result: MazEF act, FadD28 binding, VHR inh abs, Y pestis TopoI)
CN(C)/C=c1\sc2c(C#N)cc(C(=O)c3ccc(Br)cc3)n2c1=O	MazEF act active (no result: TcdB inh)
C[C@@H](NC(=O)C[C@@H]1C=C[C@@H](NC(=O)C2CCC2)[C@@H](CO)O1)c1ccccc1	none (no result: MazEF act, FadD28 binding, VHR inh abs, Y pestis TopoI)
CCN(CC)S(=O)(=O)c1cc(C(=O)Nc2cccnc2Cl)ccc1Cl	Y pestis TopoI inconclusive, TcdB inh 11.4 (no result: BioA inh)
COCC(=O)Nc1ccc2c(c1)C(=O)N(C)C[C@@H](OC)[C@@H](C)CN(Cc1cccnc1)[C@H](C)CO2	none (no result: MazEF act, FadD28 binding, VHR inh abs, Y pestis TopoI)
CC(C)C1CC(CCNCc2ccc(N(C)C)cc2)(c2ccccc2)CCO1 (stereo not given)	none
COc1ccc2c3c([nH]c2c1)[C@@H](CO)N(C(=O)c1cccc(F)c1)CC31CN(C(=O)c2cccc(F)c2)C1	none (no result: BioA inh, MazEF act, FadD28 binding, VHR inh abs, Y pestis TopoI)
CCc1ccccc1NC(=O)C1CCCN(c2ncccn2)C1 (stereo not given)	VHR inh abs 50
Cc1cc(C)n(CC(=O)c2ccc(Br)cc2)c(=O)c1C#N	none (no result: BioA inh, TcdB inh)
CN(C)C(=O)CCc1ccc2c3c([nH]c2c1)[C@]1(CCC2CCCC2)[C@@H](C(=O)N2CCOCC2)C[C@H](CC(=O)NC(C)(C)C)C(=O)N1CC3	MazEF act 59 (no result: VHR inh abs)
O=C(CN1CCOCC1)NCC[C@H]1CC[C@@H](NC(=O)Cc2ccccn2)[C@@H](CO)O1	none (no result: MazEF act, FadD28 binding, VHR inh abs, Y pestis TopoI)
CC(C)(C)NC(=S)Nc1ccc(Nc2ccccc2)cc1	VHR inh abs 53 (no result: TcdB inh)
